Test results: PubChem BioAssay (NCI)
Where “and” joins values, the source holds several entries; their conditions need not be identical. Equal values may be shown once. Compounds without any hit were thinned out: in the full panel of roughly 79,000, 15% have a hit. Rule as the data show it: active = growth inhibition above about 70%; inactive = the rest.

Experiments:
[1] = NCI Yeast Anticancer Drug Screen. Data for the rad50 strain (AID 155);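 also: 0% = growth of vehicle-only cultures of the same strain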; details: S. cerevisiae rad50 strain growth inhibition; at 50.0 µM; stronger effect = higher value
How it was run: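 Cells are treated with compound, grown, and their growth is then scored against vehicle-only cultures of the same repair-deficient yeast strain.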

[2] = NCI Yeast Anticancer Drug Screen. Data for the mec2-1 strain (AID 157); details: S. cerevisiae mec2-1 strain, at 50.0 µM, stronger effect = higher value
How it was run: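 Compounds were applied to mec2-1 yeast cells. Their growth was then compared with that of vehicle-treated cultures to give growth inhibition.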

[3] = NCI Yeast Anticancer Drug Screen. Data for the sgs1 mgt1 strain (AID 161);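 also: 0% = growth of cultures given vehicle only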; details: S. cerevisiae sgs1 mgt1 strain, at 50.0 µM, stronger effect = higher value
How it was run: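 Growth of a repair-deficient yeast mutant was monitored after compound treatment and expressed as inhibition relative to vehicle-treated cultures.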

[4] = NCI Yeast Anticancer Drug Screen. Data for the cln2 rad14 strain (AID 165);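 also: 0% = growth equal to vehicle treated cultures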; details: S. cerevisiae cln2 rad14 strain, at 50.0 µM, stronger effect = higher value
How it was run: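 Strain: cln2 rad14 yeast, altered in cell cycle control and DNA damage repair. Read-out: growth inhibition vs vehicle.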

[5] = NCI Yeast Anticancer Drug Screen. Data for the bub3 strain (AID 167); details: S. cerevisiae bub3 mutant strain, at 50.0 µM, stronger effect = higher value
How it was run: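 Part of a panel of yeast mutants defective in DNA damage repair or cell cycle regulation. Each strain is grown with compound, and inhibition is calculated relative to solvent-treated cultures.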

[6] = NCI Yeast Anticancer Drug Screen. Data for the mlh1 rad18 strain (AID 175); details: S. cerevisiae mlh1 rad18 strain growth inhibition; at 50.0 µM; stronger effect = higher value
How it was run: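 A repair-deficient yeast strain is exposed to test compound, and growth is scored relative to vehicle-treated controls.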

Measured: growth inhibition

CC(=O)NC1CCC(C(F)(F)F)CC1 (configuration not stated)
inactive: [1] 9.9% and 2.15% | [2] 5.75% and -5.7% | [3] -9.5% and -4.95% | [4] -6.2% and -21.2% | [5] -1.75% and -2.55% | [6] 12.8% and 8.05%

C1=NCCCN1
inactive: [1] 19.4% and 21.4% | [2] -7.95% and -23.4% | [3] 13.3% and 20.6% | [4] 9.4% and 6.35% | [5] 18.2% and 3% | [6] 22.2% and 18.6%

COc1nc2c(c(=O)n1C)NC(C(O)C(O)CO)C=N2 (configuration not stated)
inactive: [1] -34.7% and -26.7% | [2] -20.6% and -33.5% | [3] -23.8% and -25.8% | [4] -5.05% and 8.25% | [5] -14.8% and -15.7% | [6] -23.4% and -17.4%

COc1cc(C2c3cc4c(cc3C(OC(=O)c3ccc[n+](C)c3)C3COC(=O)C23)OCO4)cc(OC)c1OC (configuration not stated)
inactive: [1] -16.2% and -3.1% | [2] -11.3% and 8.1% | [3] -11.3% and 2.3% | [4] -17.5% and -1.65% | [5] 13.1% and 41.8% | [6] 5.45% and 9.45%

OCCN1CCNCC1
inactive: [1] 4.4% and -9.55% | [2] -0.5% and -14.3% | [3] 4.95% and -17.8% | [4] 8.3% and -15.8% | [5] -23.5% and 13.4% | [6] 1.75% and -19.2%

NC(C(=O)O)C(CC(=O)O)C(=O)O (configuration not stated)
inactive: [1] 1.8% and 9.2% | [2] -2.1% and 11.2% | [3] -1.95% and -2.75% | [4] -57% and -40% | [5] -10.9% and -0.05% | [6] 16.4% and 9.75%

COc1ccc(-c2[nH]c(=O)n(C3OC(CO)C(O)C(O)C3O)c(=O)c2C#N)cc1 (configuration not stated)
inactive: [1] 7.65% and 19.9% | [2] 5.4% and 6.1% | [3] -8.55% and 1.1% | [4] 36.9% and 13.5% | [5] 6.95% and 7.6% | [6] -78.4% and -59%

Cc1ccc(S(=O)(=O)NC(CCC(=O)O)C(=O)O)cc1 (configuration not stated)
inactive: [1] -11.2% and -4.6% | [2] -22.7% and 7.2% | [3] 0.15% and 0.2% | [4] -6.75% and -12.2% | [5] 21.1% and 6.9% | [6] -12.4% and 9.75%

CC(C(=O)O)C(=O)O.[NH-]C1CCCCC1[NH-].[Pt+2]
inactive: [1] 8.5% and 16.2% | [2] 6.7% and 5.2% | [3] -11.1% and -3.45% | [4] 11.2% and -0.05% | [5] 20.4% and 21.3% | [6] 32.3% and 34.4%

COC1OC(COC(=O)c2ccccc2)C(OC(=O)c2ccccc2)C1OC(=O)c1ccccc1 (configuration not stated)
inactive: [1] -15.4% and 7.8% | [2] -2.5% and -10.2% | [3] -3.65% and -3.95% | [4] -28.1% and -21.9% | [5] 15.9% and -0.85% | [6] 9% and 4.6%

CCN(CC)C(=O)N1CCN(C)CC1
inactive: [1] 26.1% and -15.6% | [2] -26.9% and -4.6% | [3] 1.4% and -3.65% | [4] -41.1% and 5.8% | [5] -1.1% and 9.7% | [6] 15.2% and -8%

CC(C)(O)C(I)C[n+]1ccccc1 (configuration not stated)
inactive: [1] 38.5% and -7.55% | [2] 41.6% and -2.95% | [3] 50.5% and -28.9% | [4] 4.9% and -6.9% | [5] 39.9% and 0.85% | [6] 46.9% and -7.3%

O=C(c1ccco1)C(O)c1ccco1 (configuration not stated)
inactive: [1] 18.4% and -8.55% | [2] -12.6% and -3.75% | [3] 1.55% and 11.1% | [4] 3.95% and -7.7% | [5] 15.7% and 1.55% | [6] -0.05% and -12.2%

O=C(O)/C=C/c1ccccc1
inactive: [1] 15.1% and 41.8% | [2] 16.6% and 2.4% | [3] 27.5% and 7.65% | [4] 14.8% and 7.35% | [5] 4.1% and 19.3% | [6] 22.2% and 31.9%

COC1OC(CO)C(O)C(O)C1N1C(=O)c2ccccc2C1=O (configuration not stated)
inactive: [1] 9.35% and -4.5% | [2] -4.15% and 8.4% | [3] 22.6% and -3.85% | [4] 7.95% and -15.8% | [5] 12.2% and 4.45% | [6] 19% and -3.45%

O=[N+]([O-])c1ccc(NCS(=O)(=O)O)cc1
inactive: [1] 6.95% and -2% | [2] -14.3% and -7.9% | [3] -9.35% and 5.9% | [4] -12.2% and -15.8% | [5] 8.55% and -3.05% | [6] 5.7% and 17.8%

COC(=O)C1OC(O[C@H]2CC[C@]3(C)[C@H]4CC=C5[C@@H]6CC(C)(C)CC[C@]6(C(=O)OC6OCC(O)C(O)C6OC6OC(C)C(OC7OCC(O)C(OC8OCC(O)C(O)C8O)C7O)C(OC7OCC(O)C(O)C7O)C6O)CC[C@@]5(C)[C@]4(C)CC[C@H]3C2(C)C)C(O)C(OC2OCC(O)C(O)C2O)C1O (some centres not stated)
inactive: [1] 18.1% and 22.6% | [2] 7.8% and 16.5% | [3] 18.6% and 23.1% | [4] 18.1% and 18.7% | [5] 30.2% and 22.7% | [6] 26.2% and 38%

O=C(O)C(O)C(O)C(O)C(=O)CO (configuration not stated)
inactive: [1] -2.25% and -13.1% | [2] -27.3% and -1.05% | [3] -4.9% and -10.4% | [4] -32.6% and -40.5% | [5] -16.9% and -42.5% | [6] -19.2% and 13.7%

O=C(O)CCC(=O)c1cccs1
inactive: [1] 12.8% and -5.4% | [2] 4.25% and 19.6% | [3] 2.2% and -4.45% | [4] -28.4% and -5.5% | [5] -5.1% and -25.4% | [6] -28.9% and -21.1%

O=C(O)CCC(C(=O)O)N1C(=O)c2ccccc2C1=O (configuration not stated)
inactive: [1] 9.3% and -0.9% | [2] -0.3% and -41.5% | [3] 0.3% and -24.4% | [4] -30.1% and -10.7% | [5] 3.75% and -48.2% | [6] 8.6% and -0.75%

C=CCC(N)C(=O)O (configuration not stated)
inactive: [1] -11.9% and -1% | [2] -20.6% and -4.45% | [3] 4.95% and -1.85% | [4] 13.5% and 2.3% | [5] -10.6% and 8.3% | [6] -1.7% and -3%

C=C1C[C@]23C[C@@]1(O)CC[C@H]2[C@@]12C=C[C@H](O)[C@@](C)(C(=O)O1)[C@H]2[C@@H]3C(=O)O
inactive: [1] -20.4% and -0.7% | [2] -39.5% and -16.6% | [3] -31.1% and -1.3% | [4] 0.4% and 0.9% | [5] -51.8% and -18.1% | [6] -52.4% and -3%
